This note sets out measurements from PubChem BioAssay (Tox21).

Experiment [1] is described as follows: qHTS assay to identify small molecule antagonists of the thyroid receptor (TR) signaling pathway (AID 743065). Also: nearly all actives have a fitted effect of over 55% in size. Also: potency is read from the fitted curve at half-maximal effect. In outline: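 GH3.TRE-Luc rat pituitary cells carrying two TR response elements driving luciferase were plated for 4 h, given compound plus 1 nM T3 (final), and incubated 23.5 h at 37 C. ONE-Glo luminescence measured reporter inhibition; CellTiter-Fluor fluorescence tracked cytotoxicity.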

Experiment [2] deals with thyroid hormone receptor (rat, GH3 cells). Briefly: qHTS assay to identify small molecule agonists of the thyroid receptor (TR) signaling pathway (AID 743066; calls by dose curve). In general terms: Quantitative high-throughput screening tests each substance at several concentrations.
The nature of experiment [3]: qHTS assay to identify small molecule antagonists of the estrogen receptor alpha (ER-alpha) signaling pathway - cell viability counter screen (AID 743074; calls by dose curve; also: nearly all actives have a fitted effect of over 45% in size).
The target of experiment [4] is Estrogen receptor (Homo sapiens) (UniProt P03372). Briefly: qHTS assay to identify small molecule agonists of the estrogen receptor alpha (ER-alpha) signaling pathway (AID 743075; calls by dose curve).
For experiment [5] the target is unchanged. Briefly: qHTS assay to identify small molecule agonists of the estrogen receptor alpha (ER-alpha) signaling pathway using the BG1 cell line (AID 743079). Also: nearly all actives have a fitted effect of over 20% in size.
Experiment [6] is described as follows: qHTS assay to identify small molecule antagonists of the estrogen receptor alpha (ER-alpha) signaling pathway using the BG1 cell line (AID 743080; calls by dose curve;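 also: BG1 cells stimulated with 17beta-estradiol alongside compound; series mostly up to about 70 µM; nearly all actives have a fitted effect of over 25% in size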). The essentials: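 Endogenous full-length ER-alpha in BG1-Luc-4E2 cells drives a stably integrated 4×ERE luciferase gene; compounds were tested against 17beta-estradiol over 21.5 h, with luminescence and multiplexed viability fluorescence recorded.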

Experiment [7] is described as follows: qHTS assay to identify small molecule antagonists of the estrogen receptor alpha (ER-alpha) signaling pathway using the BG1 cell line - cell viability counter screen (AID 743081).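 Also: compound given together with 17beta-estradiol as the ER stimulus; series mostly up to about 70 µM; nearly all actives have a fitted effect of over 45% in size.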
Experiment [8] has as its target Aryl hydrocarbon receptor (Homo sapiens) (UniProt P35869). Briefly: qHTS assay to identify small molecule that activate the aryl hydrocarbon receptor (AhR) signaling pathway (AID 743085).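 Also: HG2L7.5c1 human HepG2 liver cells with stably integrated DRE-driven firefly reporter; series mostly up to about 70 µM; nearly all actives have a fitted effect of over 15% in size.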 The essentials:
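Compounds were tested in HepG2 hepatocellular carcinoma cells harbouring a stably integrated luciferase gene under control of 20 DREs. Increased reporter signal after 24 h treatment at 37C was taken as AhR activation.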

Experiment [9] can be described thus: qHTS assay to identify small molecule that activate the aryl hydrocarbon receptor (AhR) signaling pathway - cell viability counter screen (AID 743086).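 Also: HepG2 liver cells carrying the AhR DRE luciferase reporter; series mostly up to about 70 µM; nearly all actives have a fitted effect of over 45% in size.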 The essentials:
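HepG2-AhR-luc (HG2L7.5c1) cells, 4000/well, were preincubated 5 h at 37C, exposed to compound in qHTS format for 24 hr at 37C, then given CellTiter-Fluor for 30 min; viability was read as fluorescence in the reporter wells.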

The target in experiment [10] is Peroxisome proliferator-activated receptor gamma (Homo sapiens) (UniProt P37231). Briefly: qHTS assay to identify small molecule antagonists of the peroxisome proliferator-activated receptor gamma (PPARg) signaling pathway (AID 743191; calls by dose curve; also: series mostly up to about 63 µM; nearly all actives have a fitted effect of over 30% in size). In outline: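 GeneBLAzer PPARg UAS-bla HEK293H cells carrying a UAS-driven beta-lactamase reporter were plated at 3000 cells/well, preincubated 5 h at 37C, then given compound for 17 h at 37C; LiveBLAzer B/G FRET substrate was read after 1 h at room temperature.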

The nature of experiment [11]: qHTS assay to identify small molecule antagonists of the peroxisome proliferator-activated receptor gamma (PPARg) signaling pathway - cell viability counter screen (AID 743194). Also: nearly all actives have a fitted effect of over 55% in size. In outline:
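PPARg-UAS-bla HEK293H cells were plated, rested 5 h at 37 C, then treated with compounds plus rosiglitazone (50 nM final) for 17 h at 37 C; viability was then read by CellTiter-Glo luminescence after 30 min at room temperature.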

The nature of experiment [12]: qHTS assay for small molecule agonists of the antioxidant response element (ARE) signaling pathway - cell viability counter screen (AID 743203; calls by dose curve; also: nearly all actives have a fitted effect of over 55% in size). The essentials:
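ARE-bla HepG2 cells were plated, rested 5 h at 37C/5% CO2, then exposed to compounds in DMSO for 16 h. Viability was read as CellTiter-Glo luminescence after 30 min at room temperature, in the same wells as the ARE screen.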

The nature of experiment [13]: qHTS assay for small molecule activators of the heat shock response signaling pathway - cell viability counter screen (AID 743209). Also: nearly all actives have a fitted effect of over 50% in size. In outline:
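HSE-bla HeLa cells plated overnight, then exposed to Tox21 compounds (23 nL in DMSO) for 5 h at 37 C. After the bla reporter read, CellTiter-Glo was added in the same wells and luminescence read after 30 min at room temperature.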

Experiment [14] can be described thus: qHTS assay for small molecule activators of the heat shock response signaling pathway (AID 743210; active = well fitted activation curve with a large enough effect in the signal ratio in the repeat runs, with a control signal flat, not every such curve was filed as active; the % refers to the signal ratio; also: series mostly up to about 63 µM). The essentials: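 HSE-bla HeLa cells (beta-lactamase reporter under heat shock response elements) were exposed to compounds for 5 h at 37 C, then loaded with LiveBLAzer B/G FRET substrate for 2.5 h at room temperature before fluorescence reading.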
Experiment [15] is described as follows: qHTS assay to identify small molecule antagonists of the thyroid receptor (TR) signaling pathway - cell viability counter screen (AID 743064). Also: nearly all actives have a fitted effect of over 50% in size. Also: potency is read from the fitted curve at half-maximal effect. The essentials:
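Rat GH3 pituitary tumor cells stably expressing two TR response elements driving luciferase were plated, rested 4 h, then dosed with library compounds and T3 (1 nM final). After 23.5 h at 37 °C, CellTiter-Fluor was added for 30 min and fluorescence recorded.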

The target of experiment [16] is Aromatase (Homo sapiens) (UniProt P11511). Briefly: qHTS assay to identify aromatase inhibitors (AID 743083). Also: series mostly up to about 70 µM; nearly all actives have a fitted effect of over 55% in size.
A short description of experiment [17]: qHTS assay to identify aromatase inhibitors - cell viability counter screen (AID 743084).
Experiment [18] concerns the target Peroxisome proliferator-activated receptor gamma (Homo sapiens) (UniProt P37231). Briefly: qHTS assay to identify small molecule agonists of the peroxisome proliferator-activated receptor gamma (PPARg) signaling pathway (AID 743094; active = well fitted activation curve with a large enough effect in the signal ratio in the repeat runs, not every such curve was filed as active; the % refers to the signal ratio). In outline: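 GeneBLAzer PPARg UAS-bla HEK293H cells were plated, rested 5 h, then exposed to compounds for 17 h at 37C. Beta-lactamase activity was read by LiveBLAzer B/G FRET substrate fluorescence after 1 h at room temperature.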

Experiment [19] in a line: qHTS assay for small molecule agonists of the antioxidant response element (ARE) signaling pathway (AID 743202; active = well fitted activation curve with a large enough effect in the signal ratio in the repeat runs, not every such curve was filed as active; the % refers to the signal ratio; also: potency is read from the fitted curve at half-maximal effect). In outline:
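Read-out: LiveBLAzer B/G FRET substrate fluorescence after 2 h at room temperature, following 16 h compound treatment at 37 C of HepG2 cells carrying an ARE-driven beta-lactamase reporter.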

The target of experiment [20] is Estrogen receptor (Homo sapiens) (UniProt P03372). Briefly: qHTS assay to identify small molecule antagonists of the estrogen receptor alpha (ER-alpha) signaling pathway (AID 743069; active = well fitted curve in the direction sought with a large enough effect in the signal ratio in the repeat runs, not every such curve was filed as active; the % refers to the signal ratio). In outline:
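HEK293 cells stably carrying an ER-alpha-UAS-bla beta-lactamase reporter were pre-cultured overnight in 2% charcoal-stripped FBS medium. Test compounds in DMSO were added together with 17beta-estradiol for 18 hr at 37C. Read-out was fluorescence after 2 hr with LiveBLAzer B/G FRET substrate at room temperature.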

Records with an inconclusive call do not appear. The source made the active and inactive calls. Unless noted, calls follow the shape of the dose curve; as a rule, active = well fitted curve in the direction sought with a large enough effect in the repeat runs; inconclusive = weak or mixed curves; inactive = no such curve, though single readings can be large; an effect the other way counts as inactive or inconclusive.

Sequence of Aryl hydrocarbon receptor (Homo sapiens) (P35869 whole entry, looked up): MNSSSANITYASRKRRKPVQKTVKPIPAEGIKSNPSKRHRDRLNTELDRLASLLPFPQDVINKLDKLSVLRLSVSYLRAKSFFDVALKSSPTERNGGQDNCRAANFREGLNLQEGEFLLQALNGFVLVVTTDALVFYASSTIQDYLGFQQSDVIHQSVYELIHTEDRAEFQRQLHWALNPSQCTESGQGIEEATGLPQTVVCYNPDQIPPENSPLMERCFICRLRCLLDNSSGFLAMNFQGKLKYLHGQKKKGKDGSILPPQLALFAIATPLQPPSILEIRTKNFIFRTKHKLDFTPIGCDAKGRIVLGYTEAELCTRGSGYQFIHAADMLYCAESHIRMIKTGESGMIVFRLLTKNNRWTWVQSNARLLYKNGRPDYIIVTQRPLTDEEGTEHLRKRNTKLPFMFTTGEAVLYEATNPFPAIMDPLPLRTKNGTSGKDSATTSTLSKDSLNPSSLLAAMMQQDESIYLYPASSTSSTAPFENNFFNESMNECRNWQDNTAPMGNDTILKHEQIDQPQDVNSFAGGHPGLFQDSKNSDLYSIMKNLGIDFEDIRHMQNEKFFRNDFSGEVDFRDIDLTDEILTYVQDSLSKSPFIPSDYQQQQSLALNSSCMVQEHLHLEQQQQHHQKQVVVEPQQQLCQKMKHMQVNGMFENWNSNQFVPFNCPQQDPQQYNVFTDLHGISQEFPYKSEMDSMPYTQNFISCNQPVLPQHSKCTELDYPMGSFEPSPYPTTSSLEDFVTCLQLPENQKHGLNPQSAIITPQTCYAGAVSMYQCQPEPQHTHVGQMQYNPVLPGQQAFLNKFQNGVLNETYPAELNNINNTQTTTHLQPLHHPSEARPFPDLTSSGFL
Sequence of Aromatase (Homo sapiens) (P11511 whole entry, looked up): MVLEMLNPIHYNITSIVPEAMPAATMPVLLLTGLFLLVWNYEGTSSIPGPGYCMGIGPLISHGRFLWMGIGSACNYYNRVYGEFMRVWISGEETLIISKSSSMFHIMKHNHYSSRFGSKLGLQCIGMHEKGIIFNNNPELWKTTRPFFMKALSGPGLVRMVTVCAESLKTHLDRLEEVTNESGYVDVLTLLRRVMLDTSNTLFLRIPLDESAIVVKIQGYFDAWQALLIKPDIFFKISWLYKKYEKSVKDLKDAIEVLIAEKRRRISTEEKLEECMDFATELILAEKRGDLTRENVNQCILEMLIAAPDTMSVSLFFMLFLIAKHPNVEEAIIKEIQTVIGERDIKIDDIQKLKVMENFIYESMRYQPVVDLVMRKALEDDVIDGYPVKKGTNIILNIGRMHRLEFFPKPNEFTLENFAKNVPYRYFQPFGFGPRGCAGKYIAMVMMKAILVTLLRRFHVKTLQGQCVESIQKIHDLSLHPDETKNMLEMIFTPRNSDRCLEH
Sequence of Estrogen receptor (Homo sapiens) (P03372 whole entry, looked up): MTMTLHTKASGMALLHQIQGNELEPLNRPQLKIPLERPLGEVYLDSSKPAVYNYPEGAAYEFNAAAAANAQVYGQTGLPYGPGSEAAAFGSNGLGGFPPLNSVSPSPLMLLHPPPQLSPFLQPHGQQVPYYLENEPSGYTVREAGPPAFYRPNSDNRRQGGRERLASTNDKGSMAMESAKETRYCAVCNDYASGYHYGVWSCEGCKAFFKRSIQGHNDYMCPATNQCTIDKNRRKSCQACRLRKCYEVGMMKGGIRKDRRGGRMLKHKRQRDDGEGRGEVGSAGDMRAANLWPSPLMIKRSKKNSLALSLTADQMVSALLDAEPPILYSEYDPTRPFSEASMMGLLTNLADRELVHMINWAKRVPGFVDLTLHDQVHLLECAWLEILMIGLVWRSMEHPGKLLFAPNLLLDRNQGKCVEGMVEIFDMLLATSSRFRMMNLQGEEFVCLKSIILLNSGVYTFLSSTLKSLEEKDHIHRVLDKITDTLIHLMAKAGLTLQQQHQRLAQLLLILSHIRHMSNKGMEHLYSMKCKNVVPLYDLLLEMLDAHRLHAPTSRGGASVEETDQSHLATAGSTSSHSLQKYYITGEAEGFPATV
Sequence of Peroxisome proliferator-activated receptor gamma (Homo sapiens) (P37231 whole entry, looked up): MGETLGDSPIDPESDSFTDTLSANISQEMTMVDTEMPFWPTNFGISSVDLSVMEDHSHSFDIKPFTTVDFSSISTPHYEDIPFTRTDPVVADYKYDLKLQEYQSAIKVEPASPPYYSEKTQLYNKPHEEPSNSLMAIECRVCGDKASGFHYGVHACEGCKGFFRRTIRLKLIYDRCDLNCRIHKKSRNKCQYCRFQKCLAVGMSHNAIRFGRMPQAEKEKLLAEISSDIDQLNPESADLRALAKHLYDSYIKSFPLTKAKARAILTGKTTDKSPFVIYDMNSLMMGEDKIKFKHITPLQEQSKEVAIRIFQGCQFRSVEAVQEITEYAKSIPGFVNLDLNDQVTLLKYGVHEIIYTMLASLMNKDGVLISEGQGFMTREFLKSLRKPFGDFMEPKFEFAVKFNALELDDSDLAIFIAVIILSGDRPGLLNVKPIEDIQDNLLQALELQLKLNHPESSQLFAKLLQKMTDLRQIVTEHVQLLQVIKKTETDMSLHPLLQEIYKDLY

Turning to `CCC(C)N(C)C(=O)c1cc2ccccc2c(-c2ccccc2Cl)n1` (stereo not drawn), the Potency in [1] is 35.2 µM (active). Besides, the Potency result in [2], in experiment [4], in experiment [5], in [6], in experiment [7] and in experiment [8] was “inactive” in each case. The Potency result in [9], in experiment [10], in [11], in [12] and in experiment [13] was “inactive” each time. Also, the outcome in experiment [3] and in experiment [14] was inactive.

Turning to `CN(C)C/C=C(/c1ccc(Br)cc1)c1cccnc1`, the Potency in experiment [15] is 10.6 µM (active). Further, the Potency entry in experiment [2], in experiment [16], in experiment [17], in [8], in experiment [18] and in experiment [11] was “inactive” each time. Moreover, the Potency result in experiment [19], in experiment [12] and in experiment [13] was “inactive” each time. Moreover, the compound was classed as inactive in [3].

With `O=S1(=O)N=C(O)c2ccccc21`, the Potency entry in [15], in experiment [7], in experiment [16], in experiment [17], in experiment [9] and in experiment [11] was “inactive” in each case. For the same compound, the Potency entry in experiment [19], in [12] and in [13] was “inactive” each time. Besides, the call in experiment [3] was inactive.

Take `O=C(O)Cn1c(C(=O)Nc2nc(-c3ccccc3Cl)cs2)cc2ccccc21`: the Potency in experiment [1] is 26.6 µM (active); in experiment [19], 21.1 µM (active). Besides, the Potency entry in experiment [2], in experiment [20], in [4], in experiment [5], in [6] and in [7] was “inactive” each time. The Potency entry in experiment [16], in [17], in experiment [9], in experiment [10], in experiment [11] and in experiment [12] was “inactive” in each case. Besides, in experiment [13], the Potency entry is “inactive”.

Consider `CCOc1ccc(NC(=O)CC(C)=O)cc1`, for which the Potency result in experiment [15], in experiment [7], in [16], in [17], in experiment [9] and in experiment [11] was “inactive” throughout. Further, the Potency result in experiment [19], in experiment [12] and in experiment [13] was “inactive” each time. Further, the call in [3] and in [14] was inactive.

As for `CCCCCCCCCC(=O)OCC`, the Potency result in [1], in [2], in experiment [20], in [4], in [6] and in experiment [7] was “inactive” each time. The Potency result in [16], in experiment [17], in experiment [8], in experiment [9], in experiment [18] and in [11] was “inactive” throughout. Besides, the Potency entry in experiment [19], in experiment [12] and in experiment [13] was “inactive” throughout. The compound was classed as inactive in experiment [14].

Regarding `CN(C)CCCNCCCN`, the Potency result in experiment [15], in [20], in experiment [6], in experiment [7], in experiment [16] and in experiment [17] was “inactive” each time. Also, the Potency result in [8], in experiment [9], in experiment [18], in experiment [12] and in [13] was “inactive” each time. In addition, the outcome in experiment [3] and in [14] was inactive.

With `CC(C)CCCC(C)CCO` (stereo not drawn), the Potency entry in experiment [1], in [2], in [20], in experiment [4], in [6] and in [7] was “inactive” each time. The Potency entry in [16], in experiment [17], in [9], in experiment [18], in [10] and in experiment [11] was “inactive” throughout. Further, the Potency result in experiment [19], in [12] and in experiment [13] was “inactive” throughout. Besides, the call in experiment [3] was inactive.

`CC(=O)/C(C)=C/C1C(C)=CCCC1(C)C` (stereo not drawn): the Potency entry in [15], in [20], in [4], in experiment [5], in experiment [6] and in experiment [7] was “inactive” each time. The Potency entry in experiment [16], in experiment [17], in experiment [8], in experiment [9], in [18] and in experiment [10] was “inactive” throughout. Moreover, the Potency entry in experiment [11], in experiment [19] and in experiment [12] was “inactive” in each case. For the same compound, the compound was classed as inactive in experiment [3] and in experiment [14].
